HTT promoter inh: inhibitors of huntingtin promoter activity; 48,000 tested, 0.93% active; HEK293 HTT promoter firefly luciferase reporter, 24 h; Potency, µM (top dose mostly 57.5 µM), for the others: top-dose activity change, negative = inhibition, most hits filed as inhibitors; note: potency is the fitted concentration of half-maximal effect; nearly all actives have a fitted effect of over 50% in size
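Quantitative HTS used concentration series of up to 57.5 uM final on HEK293 luciferase reporter cells, 24 h at 37 degrees C. Readout was Dual-Glo firefly luminescence.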
FH mod: Identification of activators of human fumarate hydratase by quantitative high-throughput screening | Fumarate hydratase, mitochondrial (Homo sapiens), P07954 | FH coupled MDH/diaphorase resazurin fluorescence, 15 min | Potency, µM (doses to about 79.9 µM), without a hit: top-dose activity change, negative = inhibition, hits mostly inhibitors | 54,000 tested, 0.22% active | AID 1347055, 2019; note: potency is the fitted concentration of half-maximal effect; % is set by controls: 0 for no effect and ±100 for the full control effect; the screen sought activators but most active calls are inhibition curves; nearly all actives have a fitted effect of over 45% in size
Target sequence (P07954 whole entry, looked up): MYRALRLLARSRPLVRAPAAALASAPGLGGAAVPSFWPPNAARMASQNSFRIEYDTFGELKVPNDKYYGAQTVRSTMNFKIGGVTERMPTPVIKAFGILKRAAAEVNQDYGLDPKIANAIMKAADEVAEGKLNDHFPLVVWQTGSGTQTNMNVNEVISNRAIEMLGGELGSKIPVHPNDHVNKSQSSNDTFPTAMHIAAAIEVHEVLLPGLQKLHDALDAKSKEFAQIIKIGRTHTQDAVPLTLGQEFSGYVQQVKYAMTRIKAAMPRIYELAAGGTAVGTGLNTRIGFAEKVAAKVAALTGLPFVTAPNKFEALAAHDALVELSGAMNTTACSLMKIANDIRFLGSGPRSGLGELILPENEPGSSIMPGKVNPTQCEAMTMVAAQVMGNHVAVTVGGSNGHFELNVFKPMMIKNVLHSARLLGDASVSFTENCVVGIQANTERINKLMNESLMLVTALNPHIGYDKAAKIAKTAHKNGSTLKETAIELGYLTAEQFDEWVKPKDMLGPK
NTMT1 inhibitor: blocks human N-terminal methyltransferase 1 activity; NTMT1 MTase-Glo SAH luminescence, purified enzyme; Potency, µM (top dose mostly 114 µM), without a hit: at the top dose activity change, negative = inhibition, actives largely listed as inhibitors; 59,000 tested, 2.5% active; AID 1645870;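 note: potency is the fitted concentration of half-maximal effect; plate controls were DMSO vehicle for no effect and no enzyme for full effect; nearly all actives have a fitted effect of over 65% in size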
HTT-AS act: activates huntingtin-antisense promoter activity | HEK293 HTT-AS promoter firefly luciferase reporter, 24 h; response scale: percent change from vehicle, -100% = no light | Potency, µM (titrated, usually from 57.5 µM), inactives show at the top dose activity change, positive = activation, most hits filed as activators | 48,000 tested, 0.24% active | AID 1508624; note: potency is the fitted concentration of half-maximal effect; nearly all actives have a fitted effect of over 55% in size
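Firefly luciferase signal from promoter-reporter HEK293 cells was scaled between vehicle (0%) and zero RLU (-100%). Compounds were tested at final concentrations of up to 57.5 uM over 24 h at 37 degrees C. PTC124 at 50 uM final served as control inhibitor.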
DRV1 agonist: GPR32 (DRV1) agonism, beta-arrestin recruitment; O75388; CHO-K1 GPR32 beta-arrestin PathHunter luminescence, 90 min; zero percent set by DMSO-only wells; activation, % at 76.9 µM; 48,000 tested, 2.5% active; AID 1346428;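 active = activation of at least 60% and not above a set upper limit, about 1 call in 100 departs from these limits; inconclusive = activation of 40% to 60%, or above that upper limit; inactive = activation under 40%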; note: 0% is about no effect
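Using DMSO wells as EC0, agonist-induced signal was taken as chemiluminescence from beta-Gal reconstituted upon beta-arrestin recruitment to GPR32 in CHO-K1 cells after 90 min compound treatment.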
* hit, by the source's call; ? = inconclusive; nt = not tested or not shown; ! = repeats disagree; [ ] = another dose, or the depositor's remark. Rows were chosen to be rich in hits. Some 4.7% of all compounds tested hit in one or more screens of this group. Unless noted, calls come from the whole dose curve; as a rule, active = well fitted curve in the direction sought with a large enough effect; inconclusive = small, poorly fitted or top-dose-only effect, or another doubt; inactive = no such curve, though single readings can be large; an effect the other way counts as inactive or inconclusive.

SMILES	HTT promoter inh	FH mod	NTMT1 inhibitor	HTT-AS act	DRV1 agonist
COc1ccccc1Cc1nc2ccccc2nc1SCC(=O)N1CCN(c2ccccc2)CC1	1%	-21%	5%	-4%	-18
COc1ccc(Cc2nc3ccccc3[nH]c2=O)cc1	-11%	4%	8%	-21%	-2
CC(C)Cc1ccc(-c2ccc(=O)n(CC(=O)NCCc3ccccc3)n2)cc1	nt	nt	-1%	nt	nt
CCC(=O)NC(c1cc(Cl)c2cccnc2c1O)C(C)C (centres undefined)	nt	nt	18%	nt	nt
O=S(=O)(Nc1cc(F)ccc1F)c1ccc2[nH]c3c(c2c1)CCCCC3	?	?	?	-26%	40
CCNc1ccc(-c2nc(-c3ccco3)no2)cc1[N+](=O)[O-]	63%	9%	-2%	0.35µM*	-7
Cc1ccc(NC(=O)CN2C(=O)N/C(=C\c3cccn3-c3ccc(C(=O)O)cc3)C2=O)cc1	nt	nt	6%	nt	nt
C[C@]12CCC[C@](C)(C(=O)O)C1CCC13CC(CO)C(CCC12)C3 (some centres undefined)	nt	1%[53.3 µM]	?	nt	nt
COc1cccc(CNC(=O)Cn2nc(C)n3c(cc4cc(C)ccc43)c2=O)c1OC	-2%	-12%	-11%	0%	-7
COc1ccccc1-c1cc2nc(C)c(CCC(=O)NCc3cccc(Cl)c3)c(C)n2n1	13µM*	?	89µM*	-80%	1
COc1ccc(-n2nc(C(=O)NCCc3ccc(Cl)cc3)c3c4ccccc4n(C)c3c2=O)cc1	-9%	23%	11%	4%	-5
COc1ccc(N2CCN(C(=O)c3oc4ccccc4c3NC(=O)c3ccccc3OC)CC2)cc1	?	?	-12%	-13%	-5
O=C(CCN1CCN(CCO)CC1)N1c2ccccc2Sc2ccc(C(F)(F)F)cc21	2%	3%[53.3 µM]	16%[57.5 µM]	-8%	-6
CCc1cccc(C)c1NC(=O)C1CCN(c2nnc(C)c3c(C)n(-c4ccccc4)nc23)CC1	-19%	7%	-1%	-7%	-19
CC(=O)c1ccc(NC(=O)c2sc(-n3nc(C)c(CCC(C)C)c3C)nc2C)cc1	-15%	-3%	-10%	9%	-12
CC(=O)Nc1ccc(S(=O)(=O)NCc2cccn2Cc2cccc(C)c2)cc1	-22%	-15%	-2%	-16%	88*
Cc1c(OCC(F)(F)F)ccnc1CS(=O)c1nc2ccccc2[nH]1 (centres undefined)	15%	-9%[53.3 µM]	45µM*!	?	60*!
CCCNc1nc2c(c(=O)n(C)c(=O)n2C)n1CC(O)COc1ccccc1 (centres undefined)	-5%	-1%	5%	-12%	8
O=c1oc2cc(O)ccc2cc1-c1nnc(Nc2ccccc2F)s1	96%	-1%	50µM*	?	6
O=c1ccn([C@@H]2O[C@H](CO)[C@H](O)[C@H]2O)c(=O)[nH]1	?	15%[53.3 µM]	18%[57.5 µM]	4%	nt
CCn1c(=O)cc(OCC(=O)N2CCN(c3ccc(C)cc3)C(C)C2)c2ccccc21 (centres undefined)	?	-7%	-19%	-45%	74*
CC1CCN(CCNC(=O)c2ccc(Cn3c(SCc4ccccc4)nc4cccnc43)cc2)CC1	12%	-1%	?	5%	-16
CCOc1ccc(/C=C/c2nc3ccccc3n2S(=O)(=O)c2cccc(Cl)c2)cc1	?	-17%	5µM*	-55%	70*
COc1ccc(CN2CCc3c(c(=O)n4ncc(C(=O)N5CCN(c6ccc(F)cc6)CC5)c4n3C)C2)cc1	13µM*	?	?	-51%	-10
Cc1cc(C)cc(OCC(=O)Nc2ccc(-c3nc4ccccc4s3)cc2)c1	40%	1%	12%	?	72*
SMILES	HTT promoter inh	FH mod	NTMT1 inhibitor	HTT-AS act	DRV1 agonist
Cc1ccc(C)c(CSc2nnc3[nH]c(=O)cc(C)n23)c1	-8%	-9%	2%	2%	31
Cc1ccc(-c2nccc(=O)n2CC(=O)NCCc2ccccc2)cc1	nt	nt	0%	nt	nt
COc1cc(C2c3c(-c4cc(C)ccc4O)n[nH]c3C(=O)N2Cc2ccco2)cc(OC)c1OC (centres undefined)	-7%	22µM*	7%	-14%	-17
Cc1cc(C(N)=O)ccc1-n1c(CCC(=O)O)ccc1-c1ccc(-n2ccnc2)cc1	nt	6%	6%[57.5 µM]	nt	nt
C=CC(C)(C)c1[nH]c2ccccc2c1C1=C(O)C(=O)C(c2c[nH]c3c(CC=C(C)C)cccc23)=C(O)C1=O	nt	-6%	40µM*	nt	nt
CC1=C(C(=O)OCC2CCCCC2)C(c2cccc(Cl)c2Cl)CC(=O)N1 (centres undefined)	-11%	6%	8%	-5%	13
Cc1ccc(O)c(NC(=O)c2ccc(Br)c(S(=O)(=O)N3CCCCC3)c2)c1	20µM*	?	-6%	-42%	-4
Cc1ccc(NC(=O)C(CC(C)C)NS(=O)(=O)c2ccc3c(c2)oc(=O)n3C)c(C)c1 (centres undefined)	-11%	-2%	3%	-11%	11
COC(=O)c1ccccc1NS(=O)(=O)c1cc2c3c(c1)CC(=O)N3CCC2	-22%	-23%	-7%	-7%	-8
CCOC(=O)c1c(NC(=O)c2cc(=O)c3ccc(C)cc3o2)sc(C)c1C	0%	-1%	5%	-5%	5
O=C(Cn1c(=O)oc2cc(S(=O)(=O)NCc3ccccc3)ccc21)Nc1cccc(F)c1	-31%	0%	23%	-34%	67*
CC(C)(C)c1ccc(C(=O)NCC(c2cccs2)S(=O)(=O)c2ccc(F)cc2)cc1 (centres undefined)	20µM*	?	7%	-58%	-5
CCS(=O)(=O)N1CCCc2cc(C(=O)Nc3cc([N+](=O)[O-])ccc3C)ccc21	?	0%	-4%	-54%	17
CCCc1cc(C(=O)N[C@H](Cc2ccc(-c3cccc(OC(F)(F)F)c3)nc2)C(=O)N[C@@H]2CCNC2)sc1C	nt	nt	56µM*	nt	nt
CC(=O)Nc1ccc(NC(=O)C2Cc3ccccc3N2C(=O)c2ccccc2)cc1 (centres undefined)	0%	4%	-4%	-9%	100*
NC(=O)c1c(OCc2c(F)cc(Br)cc2F)nsc1NC(=O)NCCCCN1CCCC1	-20%	25%	30µM*!	-23%	nt
O=c1c(-n2ccnn2)c[nH]n1-c1cc(N2CCOCC2)ncn1	nt	nt	3µM*!	nt	nt
O=C(Cc1ccccc1)NC1CC(=O)N(c2ccccc2)C1 (centres undefined)	-18%	22%	8%	-14%	-9
Cc1ccc(CN2CCc3nc(N4CCN(C)CC4)ncc3C2)s1	-10%	-10%	-6%	-10%	-24
Nc1c(C(=O)Nc2ccc(C(=O)O)cc2)sc2nc3c(cc12)CCCC3	?	-18%	25µM*	-74%	27
CCCN1CCN(c2cc3c(cc2F)c(=O)c(S(=O)(=O)c2ccc(CC)cc2)cn3CC)CC1	4%	-11%	-3%	-4%	-14

Compound activity as filed in PubChem.
